The text below walks through data of PubChem BioAssay (NCI).

Molecules are shown by their SMILES. This is part of a sample that, as a whole, favours compounds with a hit. Of some 83,000 tested, about 20% had one in any assay.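 Growth was measured after 48 h exposure to one concentration of compound in 96-well plates. Values under 10 count as active.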 Values without a mark were called inactive. Active and inactive are the calls of the source.

Some test systems named below: HOP-92 NSCLC; NCI-H522 lung; RXF 393 renal; SK-MEL-5 melanoma; CCRF-CEM leukemia; OVCAR-4 ovarian; T-47D breast; BT-549 breast; MDA-MB-435 melanoma; SW-620 colon; MCF7 breast; HCC-2998 colon; KM12 colon; NCI-H322M lung; SK-MEL-28 melanoma; SR leukemia; ACHN renal; HCT-116 colon.
Assay in all cases: NCI-60 one-dose screen, 48 h (100 = growth as untreated, 0 = no growth, -100 = all killed)
What all share (conditions): 10 µM

For `Nc1nnc(-c2c[nH]c3ncc(Br)cc23)c(-c2c[nH]c3ccc(Br)cc23)n1`, the growth is 28.4% in the test on HOP-92 NSCLC; 21.9% in the test on NCI-H522 lung; -14.7% (active) in the test with RXF 393 renal; 9.81% (active) with SK-MEL-5 melanoma; 5.14% (active) with CCRF-CEM leukemia; 47.7% in the test with OVCAR-4 ovarian. Also, the growth was 37.4% in the test with T-47D breast; 6.94% (active) with BT-549 breast; 22.4% in the test on MDA-MB-435 melanoma; 20.2% in the test with SW-620 colon; 15.7% in the test on MCF7 breast; 75.7% in the test on HCC-2998 colon. Besides, the growth in the test with KM12 colon was 37.5%.

Regarding `Fc1ccc(-c2csc(Nc3cccc(Nc4nc(-c5ccc(F)cc5)cs4)c3)n2)cc1`, the growth is 60.1% in the test on NCI-H322M lung; 39.2% with HOP-92 NSCLC; 6.23% (active) with NCI-H522 lung; 75.5% in the test with RXF 393 renal; 61.2% in the test with SK-MEL-5 melanoma; 76.4% in the test on SK-MEL-28 melanoma. Further, the growth with CCRF-CEM leukemia is 59.1%; with SR leukemia it was 51.4%; with OVCAR-4 ovarian, 55.7%; with T-47D breast it was 7.43% (active); with BT-549 breast, 64%; with MDA-MB-435 melanoma, 63.1%. Besides, the figures for the growth with SW-620 colon, in the test with MCF7 breast and in the test on HCC-2998 colon were 70.3%, 24.7% and 35.2%, respectively.

Take `O=C(c1ccc(Cl)cc1)C(c1c[nH]c2ccccc12)c1c[nH]c2ccccc12`: the growth in the test with HOP-92 NSCLC was -15.7% (active); with NCI-H522 lung, -82.6% (active); in the test with RXF 393 renal it was -82.1% (active); in the test on ACHN renal, -99.9% (active); in the test with CCRF-CEM leukemia it was 2.45% (active); in the test with SR leukemia, -12.2% (active). For the same compound, the growth with OVCAR-4 ovarian was 7.15% (active); with BT-549 breast it was -38.2% (active); in the test with MDA-MB-435 melanoma, -68.6% (active); with SW-620 colon, -52.6% (active); in the test with MCF7 breast, -69.3% (active); in the test with HCT-116 colon it was -91.4% (active). For the same compound, in the test on HCC-2998 colon, the growth is -89.6% (active).

As for `CC1[C@H]2[C@H](C[C@H]3[C@@H]4CC=C5c6sc(Nc7cccc(Cl)n7)nc6CC[C@]5(C)[C@H]4CC[C@@]32C)O[C@]12CC[C@@H](C)CO2` (stereo partly drawn), the growth in the test on NCI-H322M lung is 102%; with HOP-92 NSCLC, 99.6%; in the test with RXF 393 renal, 123%; with SK-MEL-5 melanoma it was 59.3%; in the test on CCRF-CEM leukemia, 66.6%; in the test on OVCAR-4 ovarian, 104%. For the same compound, the growth is 83.5% in the test with BT-549 breast; 75.8% in the test with MDA-MB-435 melanoma; 104% in the test on SW-620 colon; -66.6% (active) in the test on MCF7 breast; 76.3% with HCT-116 colon; 102% in the test on HCC-2998 colon.
